Compound activity as filed in PubChem.
Coupling enz = coupling enzyme interference in Giardia aldolase counter-screen. 290,000 compounds, 0.67% hits. AID 2472. activity change, negative = inhibition, % at 58.2 µM, hits read low. coupling enzyme system counterscreen, AmpLite Red fluorescence; in the data active = activity change below about -30%
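Counterscreen of the coupled detection system alone, without aldolase: glyceraldehyde-3-phosphate coupling enzymes plus AmpLite Red readout. Compounds at 57.5 uM final, 10 min RT preincubation, 20 min RT reaction, fluorescence 525/598 nm.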
Sfp inh = blocks B. subtilis Sfp PPTase activity | Biochemical Sfp PPTase activity, qHTS | 310,000 compounds, 3.5% hits | Potency, µM, for inactives: largest response in the series, negative = inhibition, hits mostly inhibitors;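 note: the enzyme is Sfp with the accession as filed and its product quenches rhodamine fluorescence; potency is the fitted concentration of half-maximal effect; 0% = enzyme reaction without inhibitor and -100% = no enzyme wells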
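Reaction rates are the 30-min fluorescence difference (ex 525, em 598 nm) in wells containing 15 nM Sfp, 5 uM rhodamine-CoA and 12.5 uM BHQ-2-YbbR at pH 7.6 with 10 mM MgCl2.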
Tau fibril ThT = tau fibrillization inhibition (ThT binding) | recombinant tau K18 P301L, heparin-induced fibrillization, ThT fluorescence | Potency, µM (top dose mostly 57.4 µM), without a hit: at the highest dose activity, negative = inhibition, hits mostly inhibitors | P10636 | 270,000 compounds, 2.1% hits; note: potency is the fitted concentration of half-maximal effect; nearly all actives have a fitted effect of over 55% in size
Target sequence (P10636 561-689 P618L limits assumed): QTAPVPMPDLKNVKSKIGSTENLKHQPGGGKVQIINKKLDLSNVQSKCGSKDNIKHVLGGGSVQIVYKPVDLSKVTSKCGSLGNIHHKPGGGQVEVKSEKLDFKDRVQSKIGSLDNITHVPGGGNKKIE
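ThT emission at 510 nm, taken 1 hr after adding 30 uM dye, quantifies aggregates formed when 20 uM heparin acts on human tau K18 P301L for 6 hr at 37 C.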
Tau fluor counter = counter-screen for tau fibril formation inhibitors; 280,000 compounds, 0.93% hits; tau K18 P301L Alexa594 fluorescence, heparin fibrillization; Potency, µM (series often up to 57.7 µM), inactives show top-dose activity change, negative = decrease; note: potency is the fitted concentration of half-maximal effect; nearly all actives have a fitted effect of over 55% in size
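Human K18 P301L tau (15 uM unlabeled plus 0.24 uM Alexa 594-labeled, final) in 100 mM sodium acetate pH 7 was mixed with compound and 20 uM heparin and incubated 6 hr at 37 C.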
Tau FP inhib = inhibitors of human tau fibril formation; 280,000 compounds, 0.39% hits; K18 P301L tau heparin fibrillization, Alexa594 FP, 6 h; Potency, µM (top dose mostly 57.7 µM), for the others: top-dose activity, negative = inhibition, hits mostly inhibitors; note: potency is the fitted concentration of half-maximal effect; nearly all actives have a fitted effect of over 55% in size
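Heparin (20 uM) drove fibril formation of recombinant tau K18 P301L, 15 uM unlabeled with 0.24 uM Alexa 594 label, for 6 hr at 37 C in 100 mM sodium acetate pH 7. Fluorescence polarization (555/632 nm) read 1 hr after 30 uM ThT.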
* hit, by the source's call; [ ] = dose if it differs, or a comment. In the library only some 5.2% were active in any assay of this set; here they are far more common. Unless noted, calls come from the whole dose curve; as a rule, active = well fitted curve in the direction sought with a large enough effect; inconclusive = small, poorly fitted or top-dose-only effect, or another doubt; inactive = no such curve, though single readings can be large; an effect the other way counts as inactive or inconclusive. Unless noted, % is set by controls: 0 for no effect and ±100 for the full control effect.

What do the screens show for `Cc1nnc(NC(=O)Nc2cccc(Cl)c2)s1`?
Coupling enz: 2; Sfp inh: 17%; Tau fibril ThT: 0%; Tau fluor counter: -23%; Tau FP inhib: 1%

What do the screens show for `COc1ccc(N2CCN(C(=O)c3cc(S(=O)(=O)N4CCC(C)CC4)cn3C)CC2)cc1`?
Tau fibril ThT: 0%; Tau fluor counter: -14%; Tau FP inhib: 2%

How did CSc1oc(-c2cccs2)nc1S(=O)(=O)c1ccccc1 do in these assays?
Coupling enz: -9; Sfp inh: 89µM*; Tau fluor counter: -17%; Tau FP inhib: -13%

Results for COCCNC(=S)N/N=C/c1ccccc1C(=O)O ?
Coupling enz: 3; Sfp inh: 63µM*; Tau fibril ThT: -3%; Tau fluor counter: -4%; Tau FP inhib: 7%

How did O=C(Nc1ccc(NC(=S)NC(=O)c2cccs2)cc1)c1ccccc1 do in these assays?
Coupling enz: -1; Sfp inh: 4%; Tau fibril ThT: inconclusive; Tau fluor counter: -1%; Tau FP inhib: -10%

Results for COc1cc([C@@H]2CC(=O)c3c(O)cc(O)cc3O2)ccc1O ?
Coupling enz: 5; Sfp inh: -14%

How did CCOC(=O)c1c(-c2ccccc2)csc1NC(=O)CSc1nnc(C)s1 do in these assays?
Coupling enz: -8; Sfp inh: 1%; Tau fibril ThT: inconclusive; Tau fluor counter: -24%; Tau FP inhib: -2%

How did CN(C)c1ccc(CN(Cc2ccco2)C(=O)COc2ccc(F)cc2)cc1 do in these assays?
Tau fibril ThT: inconclusive; Tau fluor counter: inconclusive; Tau FP inhib: 5%

Results for COCCN1Cc2cc3cc(C)ccc3nc2SC1=Nc1cccc(OC)c1 ?
Coupling enz: -1; Sfp inh: -19%; Tau fibril ThT: inconclusive; Tau fluor counter: inconclusive; Tau FP inhib: -7%

How did CCc1ccccc1NC(=O)Cn1nnc(-c2nc(-c3ccncc3)no2)c1N do in these assays?
Tau fibril ThT: 0%; Tau fluor counter: -5%; Tau FP inhib: -11%

Results for Cc1ccc2onc(CNC(=O)Nc3cc(F)ccc3F)c2c1 ?
Tau fibril ThT: -4%; Tau fluor counter: -24%; Tau FP inhib: inconclusive

How did N#C/C(=N\Nc1ccc(Cl)cc1)C(N)=S do in these assays?
Coupling enz: -1; Sfp inh: -13%; Tau fluor counter: -23%; Tau FP inhib: 11%

What do the screens show for `Cc1cc(C)c(S(=O)(=O)NCC(c2ccc(N(C)C)cc2)N2CCOCC2)c(C)c1` (stereo not given)?
Tau fibril ThT: inconclusive; Tau fluor counter: inconclusive; Tau FP inhib: 1%

Results for CCOc1ccc(CCNC(=O)c2cc3c(s2)CS(=O)(=O)C3)cc1OCC ?
Coupling enz: -6; Sfp inh: 10%

What do the screens show for `Cc1ccc(Nc2c(-c3ccc(C)o3)nc3ncccn23)cc1`?
Coupling enz: 1; Sfp inh: 11µM*; Tau fibril ThT: inconclusive; Tau fluor counter: -21%; Tau FP inhib: 4%

What do the screens show for `O=C(O)CN(CC(=O)O)c1ccccc1OCCOc1ccccc1N(CC(=O)O)CC(=O)O`?
Coupling enz: 2; Sfp inh: 17%

How did CCN1CCN(CCOCCOc2ccccc2)CC1 do in these assays?
Coupling enz: -2; Sfp inh: 50µM*

How did O=[N+]([O-])c1c(Nc2cccc(O)c2)cc(Cl)c2nonc12 do in these assays?
Coupling enz: -3; Sfp inh: 56µM*

How did CCN(CC)c1ccc(N=Cc2cc(Br)ccc2O)cc1 do in these assays?
Coupling enz: -22; Sfp inh: 63µM*; Tau fibril ThT: 16µM*; Tau fluor counter: inconclusive; Tau FP inhib: inconclusive

How did CC(C)(C)c1nc2sc3c(c2c(=O)o1)CCCC3 do in these assays?
Coupling enz: 0; Sfp inh: -7%; Tau fibril ThT: -13%; Tau fluor counter: -14%; Tau FP inhib: -4%

Results for CC1CCC2C(=O)N(c3ccc(C(=O)Oc4cccc5cccnc45)cc3)C(=O)C2C1 (stereo not given) ?
Coupling enz: -27; Sfp inh: 10µM*; Tau fibril ThT: inconclusive; Tau fluor counter: -29%; Tau FP inhib: inconclusive

Results for CCC(=O)N(C1=C(NC)C(=O)c2ccccc2C1=O)C(C)C ?
Coupling enz: -41*; Sfp inh: 13%; Tau fibril ThT: -7%; Tau fluor counter: 0%; Tau FP inhib: 8%

How did Cc1ccccc1OCc1nc2ccccc2c(=O)n1/N=C/c1c[nH]c2ccccc12 do in these assays?
Coupling enz: -5; Sfp inh: 1%; Tau fibril ThT: 9%; Tau fluor counter: inconclusive; Tau FP inhib: inconclusive

Results for CCOCCOC(=O)C1=C(C)Nc2ccc(C)cc2S1 ?
Coupling enz: 0; Sfp inh: inconclusive; Tau fibril ThT: inconclusive; Tau fluor counter: -22%; Tau FP inhib: 1%

How did CCNc1ccc(C(=O)NN=C2CCCC2)cc1[N+](=O)[O-] do in these assays?
Coupling enz: -1; Sfp inh: 4%; Tau fibril ThT: 8.9µM*; Tau fluor counter: -18%; Tau FP inhib: 4%

How did O=C(Nc1cc(Sc2ccccn2)cc([N+](=O)[O-])c1)c1ccc(Cl)cc1 do in these assays?
Coupling enz: -2; Sfp inh: 4%; Tau fibril ThT: -14%; Tau fluor counter: 10µM*[quencher]; Tau FP inhib: -9%

Results for Cc1ccc(CNC(=O)CCCN2C(=O)CCn3nc(-c4cccn4C)cc32)cc1 ?
Tau fibril ThT: -10%; Tau fluor counter: -13%; Tau FP inhib: 3%

How did Cc1cc(C)c(NC(=O)C(C)n2nc(-c3ccc(C)c(C)c3)ccc2=O)c(C)c1 (stereo not given) do in these assays?
Tau fibril ThT: inconclusive; Tau fluor counter: -2%; Tau FP inhib: 8%

What do the screens show for `CCN(c1ccccc1)S(=O)(=O)c1ccc(NC(=O)c2nc(S(C)(=O)=O)ncc2Cl)cc1`?
Sfp inh: 20µM*; Tau fibril ThT: inconclusive; Tau fluor counter: -21%; Tau FP inhib: inconclusive
